Among the data in PubChem BioAssay (NCI) are growth values, retold here.

Values joined by “and” are separate entries in the source; they are usually repeats but may differ in a detail not shown here. Equal entries are not always repeated. About 83,000 compounds went through this panel and 20% of them were active in at least one assay; those are over-represented in the sample as a whole.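 Negative percent growth values reflect cell death: -40 means 40% of the cells present at the start died, and -100 means all died.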 A number with no mark means an inactive call. Active and inactive are the calls of the source. The calls were made as follows: active = growth percent below 10; inactive = the rest.

Holding throughout (test): NCI-60 one-dose screen, 48 h (100 = growth as untreated, 0 = no growth, -100 = all killed)
For experiment [1], the system named is NCI-H23 lung.
In experiment [2] the test system is NCI-H226 lung. To be noted: 10 µM unless noted.
Experiment [3] concerns NCI-H322M lung.
Experiment [4] concerns HOP-62 NSCLC.
Experiment [5] deals with NCI-H460 lung.
Experiment [6] concerns HOP-92 NSCLC.
Experiment [7] deals with NCI-H522 lung.
The test system of experiment [8] is A549/ATCC NSCLC.
For experiment [9], the system named is 786-0 renal.
Experiment [10] deals with COLO 205 colon. To be noted: 10 µM unless noted.

For the compound `N#CCN(CC#N)[N+](=O)[O-]`, the growth in experiment [1] (10 µM unless noted) was 109%; in experiment [2] it was 97.9%; in experiment [3] (10 µM unless noted) it was 110%; in experiment [4] (10 µM unless noted), 102%; in [5] (10 µM unless noted), 104%; in experiment [6] (10 µM unless noted) it was 84.9%. Moreover, the results for the growth in [7] (10 µM unless noted), in experiment [8] (10 µM unless noted) and in [9] (10 µM unless noted) were 94.4%, 106% and 103%, respectively.
As for `O=[P+](O)c1cccnc1`, the growth in experiment [1] (10 µM unless noted) was 103%; in experiment [2] it was 105%; in experiment [3] (10 µM unless noted), 94.9%; in [4] (10 µM unless noted) it was 90.3%; in experiment [5] (10 µM unless noted), 107%; in [6] (10 µM unless noted), 109%. In addition, the growth in experiment [7] (10 µM unless noted) is 75.7%; in [8] (10 µM unless noted) it was 101%; in experiment [9] (10 µM unless noted), 98.2%.
Consider `Nc1ccc2c(c1)Cc1cc(N)ccc1-2`, for which the growth was 92.3% in [1] (10 µM unless noted); 91.4% in [2]; 90% in experiment [3] (10 µM unless noted); 87.1% in [4] (10 µM unless noted); 93.1% in experiment [5] (10 µM unless noted); 76.5% in [6] (10 µM unless noted). In addition, the values for the growth in [7] (10 µM unless noted), in experiment [8] (10 µM unless noted) and in [9] (10 µM unless noted) were 92.8%, 84.3% and 105%, respectively.
`C[C@]12CC[C@H]3[C@@H](C[C@@H]4SC(Nc5ccccc5)=N[C@@]45C/C(=N/O)CC[C@]35C)[C@@H]1CCC2=O`: the growth is 79.5% in experiment [1] (10 µM unless noted); 114% in experiment [2]; 94.5% in experiment [3] (10 µM unless noted); 94% in [4] (10 µM unless noted); 56.4% in experiment [5] (10 µM unless noted); 107% in [6] (10 µM unless noted). Moreover, the growth was 71.5% in experiment [7] (10 µM unless noted), 88.9% in experiment [8] (10 µM unless noted), 18.4% in experiment [9] (10 µM unless noted) and 97% in experiment [10].
Regarding `CN1CCN(c2ccc(Cl)cc2)CC1`, the growth in experiment [1] (10 µM unless noted) is 73.6%; in [2], 93.8%; in experiment [3] (10 µM unless noted), 94.2%; in [4] (10 µM unless noted) it was 93.1%; in experiment [5] (10 µM unless noted) it was 44.6%; in experiment [6] (10 µM unless noted), 93.7%. Also, the growth was 44.3% in experiment [7] (10 µM unless noted), 69.1% in experiment [8] (10 µM unless noted), 104% in experiment [9] (10 µM unless noted) and 89.8% in [10].
`O=C(CBr)OCCOC(=O)CBr`: the growth in [1] (10 µM unless noted) was 84.7%; in [2], 109%; in experiment [3] (10 µM unless noted), 97.7%; in experiment [4] (10 µM unless noted), 109%; in experiment [5] (10 µM unless noted) it was 95%; in [6] (10 µM unless noted), 114%. Also, the growth in experiment [7] (10 µM unless noted) was -74.6% (active); in experiment [8] (10 µM unless noted), 92.8%; in experiment [9] (10 µM unless noted), 24.4%; in experiment [10] it was 104%.
`COc1ccc(O)c2c(=O)c3c(OC)cc4c(c3oc12)[C@@H]1C=CO[C@@H]1O4`: the growth in experiment [1] (10 µM unless noted) was 6.73% (active); in [2], 36.8%; in experiment [3] (10 µM unless noted) it was 42.4%; in experiment [4] (10 µM unless noted), 36.6%; in experiment [5] (10 µM unless noted), 8.73% (active); in [6] (10 µM unless noted), 70.5%. Moreover, the growth is 41.9% in experiment [7] (10 µM unless noted), 50% in experiment [8] (10 µM unless noted) and 74.6% in experiment [9] (10 µM unless noted).
For `CCOP(=O)(NC)OCC`, the growth in experiment [1] (10 µM unless noted) is 95.6%; in [2] it was 94.3%; in experiment [3] (10 µM unless noted), 122%; in [4] (10 µM unless noted), 90.8%; in [5] (10 µM unless noted) it was 104%; in experiment [6] (10 µM unless noted), 74.5%. Besides, the growth in experiment [7] (10 µM unless noted) is 112%; in experiment [8] (10 µM unless noted), 114%; in [9] (10 µM unless noted) it was 92.1%; in [10] it was 117%.
As to `O=C(O)CCCc1ccc(N(CCCl)CCCl)cc1`, the growth in experiment [1] (10 µM) is 102% and 79.4%; in experiment [1] (75 µM) it was 23.1%; in experiment [3] (10 µM), 98.7% and 112%; in experiment [3] (75 µM), 91.9%; in [4] (10 µM), 90.1% and 91.6%; in experiment [4] (75 µM), 35%. The growth is 86.6% and 54.5% in [5] (10 µM); 21% in experiment [5] (75 µM); 95.3% and 40.2% in experiment [6] (10 µM); 14.6% in experiment [6] (75 µM); 87.2% and 59.6% in [7] (10 µM); 0.62% (active) in experiment [7] (75 µM). The growth is 89.2% in experiment [8] (10 µM); 46.1% in experiment [8] (75 µM); 98.4% and 86.1% in experiment [9] (10 µM); 9.49% (active) in experiment [9] (75 µM).
Regarding `N[C@@H](CCC(=O)CCl)C(=O)O`, the growth was 97.3% [20 µM] in [1] (10 µM unless noted); 104% [20 µM] in experiment [2]; 98.1% [20 µM] in experiment [3] (10 µM unless noted); 95.9% [20 µM] in experiment [4] (10 µM unless noted); 106% [20 µM] in experiment [5] (10 µM unless noted); 84.6% [20 µM] in [6] (10 µM unless noted). For the same compound, the results for the growth in experiment [7] (10 µM unless noted), in experiment [8] (10 µM unless noted) and in experiment [9] (10 µM unless noted) were 77.1% [20 µM], 102% [20 µM] and 101% [20 µM], respectively.
`CC[C@H](C)[C@H](NC(=O)[C@H]1CCCCN1C)C(=O)N(C)[C@H](C(=O)NC12CC(C(=O)N[C@@H](Cc3ccccc3)C[C@H](C)C(=O)OC)(C1)C2)C(C)C`: the growth in experiment [1] (10 µM unless noted) was 97.7%; in experiment [2], 98.8%; in [3] (10 µM unless noted), 91.9%; in [4] (10 µM unless noted), 92.8%; in [5] (10 µM unless noted), 101%; in [6] (10 µM unless noted), 98.4%. Moreover, the growth was 74.2% in [7] (10 µM unless noted), 92% in experiment [8] (10 µM unless noted), 103% in experiment [9] (10 µM unless noted) and 110% in experiment [10].
